Activity calls are given as the source filed them.
Experiments:
[1] = E. coli DRC41 culture turbidity changes, primary screen, E. coli filamentation inducer project, strain DRC41, OD650, 48 h (AID 1152);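 further: E. coli MC1000 strain DRC41 lacking acrAB efflux pump and sulA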; conditions: E. coli DRC41 (acrAB sulA), higher = more signal, called active from +8 up or from −8 down
[2] = small-molecule binders of probe aLefty1, primary screen, biochemical, small-molecule microarray, 635/667 nm fluorescence (AID 1153); conditions: higher = more signal;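 further: score merges spot fluorescence with signal-to-noise ratio from the scanned slide images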
[3] = PSAC antagonists in infected red cells, primary screen, cell-based, P. falciparum Indochina, OD700, 1 h (AID 1154); conditions: P. falciparum Indochina infected RBC osmotic lysis, higher = more signal, called active from +8 up or from −8 down
[4] = PSAC antagonists in infected red cells, primary screen, cell-based, P. falciparum Indochina, OD700, 2 h (AID 1155);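 further: lysis reports solute entry through the parasite surface anion channel PSAC; channel blockers reduce lysis of infected cells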; conditions: P. falciparum Indochina infected erythrocytes, osmotic lysis OD700; higher = more signal, called active from +8 up or from −8 down
[5] = osmotic lysis modulators in infected erythrocytes, primary screen, PSAC antagonist project, cell-based, P. falciparum Indochina, OD700, 3 h (AID 1156); conditions: higher = more signal, called active from +8 up or from −8 down
[6] = PSAC antagonists in infected red cells, primary screen, cell-based, P. falciparum Indochina, OD700, 18 h (AID 1157); conditions: P. falciparum Indochina infected erythrocytes, osmotic lysis OD700, 18 h; higher = more signal, called active from +8 up or from −8 down
[7] = modulators of S6 phosphorylation in cells, primary screen, cell-based, A549, cytoblot, luminescence, serum-stimulated (AID 1158); conditions: A549 phospho-S6 cytoblot, 5 h, higher = more signal;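 further: serum-stimulated A549 lung adenocarcinoma cells; signal is phosphorylated S6 detected by cytoblot immunostaining with HRP secondary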
[8] = biological target: NADPH oxidase 2 (Homo sapiens) (UniProt P04839); assay: NOX2-dependent H2O2 signal modulators, primary screen, NOX inhibitor project, cell-based, HEK293-NOX2, PMA-stimulated, Amplex Red fluorescence (AID 1159); conditions: 45 min, higher = more signal, called active from +8 up or from −8 down; further: test concentration not given here
[9] = biological target: NADPH oxidase 4 (Homo sapiens) (UniProt Q9NPH5); assay: NOX4-dependent H2O2 signal modulators, primary screen, NOX inhibitor project, cell-based, HEK293-NOX4, tetracycline-induced, Amplex Red fluorescence (AID 1160); conditions: 45 min, higher = more signal, called active from +8 up or from −8 down
[10] = biological target: NADPH oxidase 5 (Homo sapiens) (UniProt Q96PH1); assay: NOX5-dependent H2O2 signal modulators, primary screen, NOX inhibitor project, cell-based, HEK293-NOX5, Amplex Red fluorescence (AID 1161); conditions: HEK293-NOX5, ionomycin, 45 min, higher = more signal
[11] = A549 cell viability effects, profiling panel, calcein-AM fluorescence, 48 h, basal (AID 1162); conditions: higher = more signal; further: test concentration not given here
[12] = adipocyte viability effects, profiling panel, cell-based, 3T3-L1 adipocytes, calcein-AM fluorescence, 48 h, basal (AID 1163); conditions: 3T3-L1 adipocytes viability, higher = more signal; further: test concentration not given here
[13] = HepG2 cell viability effects, profiling panel, calcein-AM fluorescence, 48 h, basal (AID 1164); conditions: higher = more signal; further: test concentration not given here
[14] = MM1S cell viability effects, profiling panel, calcein-AM fluorescence, 48 h, basal (AID 1165); conditions: higher = more signal;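 further: viability of MM1S multiple myeloma cells under basal unstimulated conditions; test concentration not given here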
[15] = basal RPMI8226 viability, no added stimulus, profiling panel, cell-based, calcein-AM fluorescence, 48 h, PK04 Diversity Set (AID 1166); conditions: RPMI8226 myeloma viability, higher = more signal;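 further: cells grown under basal conditions without added stimulus; test concentration not given here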
[16] = basal HepG2 mitochondrial membrane potential changes, profiling panel, cell-based, JC-1 fluorescence, 24 h, 100 nL compound (AID 1167); conditions: higher = more signal; further: test concentration not given here
[17] = basal 3T3-L1 adipocyte mitochondrial potential changes, profiling panel, cell-based, JC-1 fluorescence, 3T3-L1 adipocytes, 24 h, 100 nL compound (AID 1168); conditions: JC-1 mitochondrial fluorescence, higher = more signal, called active from +8 up or from −8 down; further: test concentration not given here
[18] = basal RPMI8226 mitochondrial membrane potential changes, profiling panel, cell-based, JC-1 fluorescence, 24 h, 100 nL compound (AID 1169); conditions: RPMI8226 myeloma, JC-1 mitochondrial potential fluorescence, higher = more signal; further: test concentration not given here
[19] = basal MM1S mitochondrial membrane potential changes, profiling panel, cell-based, JC-1 fluorescence, 24 h, 100 nL compound (AID 1170); conditions: higher = more signal; further: test concentration not given here
[20] = A549 lung cancer cell viability effects, profiling panel, resazurin fluorescence, 24 h, PK04 Diversity Set (AID 1171); conditions: higher = more signal, called active from +8 up or from −8 down; further: test concentration not given here

Chain of NADPH oxidase 2 (Homo sapiens) (P04839 whole entry, looked up): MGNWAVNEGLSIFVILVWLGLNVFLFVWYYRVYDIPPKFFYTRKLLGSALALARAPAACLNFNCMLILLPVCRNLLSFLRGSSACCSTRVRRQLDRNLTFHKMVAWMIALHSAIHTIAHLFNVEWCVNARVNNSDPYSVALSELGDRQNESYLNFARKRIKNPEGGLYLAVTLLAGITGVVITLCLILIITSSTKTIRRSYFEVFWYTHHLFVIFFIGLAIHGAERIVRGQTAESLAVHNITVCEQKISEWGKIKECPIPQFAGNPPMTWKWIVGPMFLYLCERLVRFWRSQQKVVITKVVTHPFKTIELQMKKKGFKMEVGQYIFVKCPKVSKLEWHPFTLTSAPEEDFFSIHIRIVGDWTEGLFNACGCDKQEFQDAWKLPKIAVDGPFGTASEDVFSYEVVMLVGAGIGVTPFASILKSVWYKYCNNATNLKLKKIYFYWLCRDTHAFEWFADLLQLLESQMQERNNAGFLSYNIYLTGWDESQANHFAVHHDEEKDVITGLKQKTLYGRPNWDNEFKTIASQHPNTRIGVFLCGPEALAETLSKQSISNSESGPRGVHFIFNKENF
Chain of NADPH oxidase 4 (Homo sapiens) (Q9NPH5 whole entry, looked up): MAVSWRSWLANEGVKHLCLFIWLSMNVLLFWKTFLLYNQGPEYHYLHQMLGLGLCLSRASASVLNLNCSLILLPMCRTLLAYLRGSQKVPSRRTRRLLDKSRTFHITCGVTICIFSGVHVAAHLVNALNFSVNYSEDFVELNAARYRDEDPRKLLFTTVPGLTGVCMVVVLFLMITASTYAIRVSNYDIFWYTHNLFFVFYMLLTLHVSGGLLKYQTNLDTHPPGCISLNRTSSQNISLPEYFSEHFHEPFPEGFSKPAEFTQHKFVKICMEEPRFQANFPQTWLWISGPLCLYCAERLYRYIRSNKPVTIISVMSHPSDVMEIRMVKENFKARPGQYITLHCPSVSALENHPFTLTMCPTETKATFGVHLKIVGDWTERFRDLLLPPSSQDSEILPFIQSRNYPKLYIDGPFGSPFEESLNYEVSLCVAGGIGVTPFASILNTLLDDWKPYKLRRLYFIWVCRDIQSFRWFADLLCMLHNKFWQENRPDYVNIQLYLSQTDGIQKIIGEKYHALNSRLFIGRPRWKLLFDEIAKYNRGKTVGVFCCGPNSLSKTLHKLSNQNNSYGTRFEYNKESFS
Chain of NADPH oxidase 5 (Homo sapiens) (Q96PH1 whole entry, looked up): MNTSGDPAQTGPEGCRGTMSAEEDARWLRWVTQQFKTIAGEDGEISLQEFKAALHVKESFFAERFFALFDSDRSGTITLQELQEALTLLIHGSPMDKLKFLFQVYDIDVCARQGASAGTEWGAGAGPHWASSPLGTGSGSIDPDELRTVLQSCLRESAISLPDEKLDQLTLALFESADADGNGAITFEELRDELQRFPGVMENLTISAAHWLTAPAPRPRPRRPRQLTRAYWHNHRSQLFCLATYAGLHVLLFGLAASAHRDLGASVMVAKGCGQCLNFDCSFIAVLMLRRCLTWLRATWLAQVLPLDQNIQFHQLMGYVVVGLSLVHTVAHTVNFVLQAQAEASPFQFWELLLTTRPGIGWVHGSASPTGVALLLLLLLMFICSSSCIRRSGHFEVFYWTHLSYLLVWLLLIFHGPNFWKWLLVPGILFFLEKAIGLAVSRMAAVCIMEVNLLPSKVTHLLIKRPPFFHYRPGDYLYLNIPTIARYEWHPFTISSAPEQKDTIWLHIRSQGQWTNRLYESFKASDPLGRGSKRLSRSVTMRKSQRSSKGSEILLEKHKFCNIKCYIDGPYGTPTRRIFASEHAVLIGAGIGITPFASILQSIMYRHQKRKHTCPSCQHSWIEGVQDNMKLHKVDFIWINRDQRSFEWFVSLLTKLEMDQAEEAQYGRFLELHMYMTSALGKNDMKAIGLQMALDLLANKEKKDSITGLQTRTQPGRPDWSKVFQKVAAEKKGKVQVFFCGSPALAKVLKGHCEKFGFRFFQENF

Compound	z-score [1]	composite z-score [2]	z-score [3]	z-score [4]	z-score [5]	z-score [6]	z-score [7]	z-score [8]	z-score [9]	z-score [10]	z-score [11]	z-score [12]	z-score [13]	z-score [14]	z-score [15]	z-score [16]	z-score [17]	z-score [18]	z-score [19]	z-score [20]
CC1CC/C=C\[C@H]2OC34C=CCN(C(C)C)C(=O)[C@H]3N(CCCO)C(=O)[C@@H]4C2C(=O)O1 (stereo not given in full)	0.658 (inactive)	-0.0536	0.0261 (inactive)	-0.0331 (inactive)	-0.0769 (inactive)	-0.207 (inactive)	-0.251	1.57 (inactive)	0.213 (inactive)	2.02	-0.478	-0.156	-0.381	-0.929	0.449	0.486	0.51 (inactive)	-0.0642	0.687	0.385 (inactive)
COCCCNC(=O)[C@@]1(CCS(=O)(=O)c2ccccc2)N=C(c2ccc(OCCCO)cc2)O[C@H]1c1ccccc1	2.46 (inactive)	0.812	28.5 (active)	21 (active)	1.08 (inactive)	1.55 (inactive)	0.326	3.58 (inactive)	1.71 (inactive)	-0.339	2.27	0.217	1.84	-0.345	-0.193	0.887	-0.468 (inactive)	0.243	0.508	0.486 (inactive)
CCOC(=O)NN=C1C[C@@H](O)[C@@H](O)[C@@H]2[C@@H]3C(=O)N(C[C@@H]4CCCO4)C(=O)[C@@H]3CC[C@@H]12	1.2 (inactive)	-0.245	0.564 (inactive)	-0.243 (inactive)	0.406 (inactive)	-0.0631 (inactive)	-0.0861	-0.543 (inactive)	0.111 (inactive)	0.354	0.0693	-0.637	0.473	0.157	0.549	1.06	0.491 (inactive)	0.248	-0.895	-0.175 (inactive)
COC(=O)[C@@]1(Cc2ccc(OC)cc2)[C@H]2c3cc(C(=O)N4CCCC4)n(Cc4cc(F)c(F)c(F)c4)c3C[C@H]2CN1C(=O)c1ccccc1	-2.13 (inactive)	2.39	1.1 (inactive)	1.07 (inactive)	0.718 (inactive)	0.911 (inactive)	-0.215	1.01 (inactive)	-0.256 (inactive)	0.603	-1.19	-0.0755	-0.521	-1	-3.11	1.31	-1.6 (inactive)	-0.87	-1.2	-1.08 (inactive)
CO[C@@H]1COC(=O)[C@H](C)NC(=O)[C@@H](C)COC(=O)CCC[C@H]1C	0.298 (inactive)	0.0291	5.14 (inactive)	0.891 (inactive)	1.45 (inactive)	0.516 (inactive)	-0.276	-0.869 (inactive)	0.0705 (inactive)	-1.15	-0.0857	-0.459	-0.735	-0.3	-1.38	-0.85	-0.788 (inactive)	0.706	-0.626	-0.0213 (inactive)
COC(=O)[C@H](C)NC(=O)CCC1CC(OC(=O)NCc2ccc3c(c2)OCO3)CC2(CCCC(COC(=O)NCCOc3ccccc3)O2)O1 (stereo not given in full)	-0.638 (inactive)	-0.414	-1.1 (inactive)	-0.123 (inactive)	-0.409 (inactive)	-0.323 (inactive)	1.48	-0.245 (inactive)	0.758 (inactive)	0.214	1.99	0.714	0.748	0.0937	0.487	0.916	1.67 (inactive)	-0.647	-1.09	0.294 (inactive)
C[C@@H]1C=CCC(=O)OC[C@H](C)C(=O)OC[C@H]2O[C@H]1C=C[C@H]2O	0.0366 (inactive)	-0.15	1.17 (inactive)	0.714 (inactive)	0.0284 (inactive)	0.254 (inactive)	1.68	-0.648 (inactive)	-2.12 (inactive)	-0.384	0.145	-0.261	-0.139	-1.42	-0.595	0.482	0.36 (inactive)	-0.103	-0.314	0.172 (inactive)
CC(C)(C)OC(=O)CC[C@]1(C(=O)NCc2ccccc2)N=C(c2ccc(OCCCO)cc2)O[C@H]1c1ccccc1	0.185 (inactive)	1.18	14.6 (active)	1.79 (inactive)	1.14 (inactive)	0.887 (inactive)	-0.009	-2.22 (inactive)	-0.583 (inactive)	-1.81	-1.02	0.587	-0.329	-1.99	-1.14	0.956	-1.1 (inactive)	-0.762	-0.531	0.198 (inactive)
